BAZ2B block – BAZ2B (human) inhibition; AID 504333; 4.4% of 360,000 active; Q9UIF8; Potency, µM (series often up to 114 µM), without a hit: at the top dose activity change, negative = inhibition, hits mostly inhibitors; AlphaScreen BAZ2B-H3K14Ac peptide displacement; further: on the % scale 0 is the no-effect control and ±100 the full control effect; nearly all actives have a fitted effect of over 60% in size
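Inhibition is scored as reduced AlphaScreen emission. The BAZ2B/b-H3(5-23)K14Ac complex (50 nM each) in PBS pH 7.4, 0.01% Tween-20 meets compound (up to 110 uM) for 30 min at RT before bead addition.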
PLK1 PBD block – inhibitors of human PLK1 polo-box domain binding; P53350; Plk1 PBD binding of FITC phosphopeptide, fluorescence polarization; Potency, µM, for inactives: max response, negative = inhibition, usual class: inhibitors; 2.8% of 360,000 active; AID 720504; further: series mostly up to about 57 µM; on the % scale 0 is the no-effect control and ±100 the full control effect; nearly all actives have a fitted effect of over 65% in size
VDR inh – vitamin D3 receptor (human) inhibition | P11473 | VDR-SRC2-3 peptide fluorescence polarization, 2 h | Potency, µM, for inactives: max response, negative = inhibition, usual class: inhibitors | 0.93% of 400,000 active | AID 504847; further: on the % scale 0 is the no-effect control and ±100 the full control effect
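Signal is fluorescence polarization, reporting how far test compounds block the interaction of VDR with the SRC2-3 coregulator peptide after a 2 h room-temperature incubation.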
HP1b chromo inh – blocks HP1-beta chromodomain binding to methylated histone tails; P83916; AlphaScreen HP1-beta / biotin-H3K9me3 peptide binding; Potency, µM (doses to about 114 µM), inactives show top-dose activity change, negative = inhibition, usual class: inhibitors; 0.56% of 390,000 active; further: nearly all actives have a fitted effect of over 70% in size
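Compound inhibition of the preformed complex between 50 nM HP1-beta and 50 nM biotinylated H3K9me3 peptide was read by AlphaScreen. Buffer was PBS pH 7.4 with 0.01% Tween-20. Incubations ran 30 min at room temperature, with 10 ug/mL donor/acceptor beads.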
G9a inh – G9a (human) methyltransferase inhibition; Q96KQ7; G9a H3K9 monomethylation, AlphaScreen, 2 h; Potency, µM (highest dose often 102 µM), for the others: at the top dose activity, negative = inhibition, most hits filed as inhibitors; 8.8% of 350,000 active; further: on the % scale 0 is the no-effect control and ±100 the full control effect; nearly all actives have a fitted effect of over 75% in size
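AlphaScreen detection with an anti-monomethyl H3K9 antibody quantified product after a 2 h room-temperature reaction containing 500 nM biotinylated H3K9 peptide, 20 µM SAM and 20 nM enzyme, which had been preincubated 15 min with compound.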
JMJD2A Tudor – blocks the human JMJD2A Tudor domain | Potency, µM (doses to about 114 µM), without a hit: at the highest dose activity change, negative = inhibition, hits mostly inhibitors | AlphaScreen JMJD2A-Tudor / H3K4me3 peptide binding | O75164 | 4.4% of 390,000 active; further: on the % scale 0 is the no-effect control and ±100 the full control effect; nearly all actives have a fitted effect of over 50% in size
Target sequence (O75164 whole entry, looked up, the tested form may be a part): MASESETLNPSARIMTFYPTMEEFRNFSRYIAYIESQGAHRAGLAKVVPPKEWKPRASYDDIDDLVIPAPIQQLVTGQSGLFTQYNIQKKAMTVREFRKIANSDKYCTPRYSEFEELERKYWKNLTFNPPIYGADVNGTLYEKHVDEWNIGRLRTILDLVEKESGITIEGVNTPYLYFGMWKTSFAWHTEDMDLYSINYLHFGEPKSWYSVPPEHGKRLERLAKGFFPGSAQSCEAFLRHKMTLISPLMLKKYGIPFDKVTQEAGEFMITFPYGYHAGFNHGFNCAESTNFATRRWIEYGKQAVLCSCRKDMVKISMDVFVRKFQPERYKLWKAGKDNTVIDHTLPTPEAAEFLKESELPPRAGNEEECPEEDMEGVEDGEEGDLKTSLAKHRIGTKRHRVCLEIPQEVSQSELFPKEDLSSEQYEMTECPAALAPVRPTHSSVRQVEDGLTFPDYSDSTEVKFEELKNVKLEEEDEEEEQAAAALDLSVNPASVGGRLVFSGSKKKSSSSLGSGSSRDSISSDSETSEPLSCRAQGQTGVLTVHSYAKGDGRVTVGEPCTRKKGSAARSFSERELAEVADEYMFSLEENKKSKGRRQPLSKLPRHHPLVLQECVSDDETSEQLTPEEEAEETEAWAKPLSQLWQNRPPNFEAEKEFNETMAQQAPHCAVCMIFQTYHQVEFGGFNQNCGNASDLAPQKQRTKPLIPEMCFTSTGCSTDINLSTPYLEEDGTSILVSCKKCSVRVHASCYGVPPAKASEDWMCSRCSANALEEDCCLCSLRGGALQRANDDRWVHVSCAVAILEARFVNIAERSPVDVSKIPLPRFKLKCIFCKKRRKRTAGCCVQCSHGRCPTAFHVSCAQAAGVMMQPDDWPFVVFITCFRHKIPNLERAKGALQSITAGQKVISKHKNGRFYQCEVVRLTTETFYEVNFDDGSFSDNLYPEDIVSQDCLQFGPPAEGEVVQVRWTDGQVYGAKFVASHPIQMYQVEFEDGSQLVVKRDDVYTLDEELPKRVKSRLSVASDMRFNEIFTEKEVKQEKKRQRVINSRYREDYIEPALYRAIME
Starred values were filed as active, the others as inactive; ? = inconclusive; . = no result shown; [ ] = remark or other dose. An excerpt weighted towards active compounds, which were near 11% of everything screened. The call rests on the fitted dose curve; in most records, active means well fitted curve in the direction sought with a large enough effect; inconclusive means small, poorly fitted or top-dose-only effect, or another doubt; inactive means no such curve, though single readings can be large; an effect the other way counts as inactive or inconclusive. Potency means the concentration at half of the fitted maximal effect.

SMILES	BAZ2B block	PLK1 PBD block	VDR inh	HP1b chromo inh	G9a inh	JMJD2A Tudor
COc1cccc(NC(=O)CN(C)C(=O)C(C)Sc2ccccc2)c1 (stereo unspecified)	-7%	-8%	7%	26%	-19%	-9%
Cc1cc(C)c2c(=O)n(CC(=O)NCCCN3CCN(c4ccccc4F)CC3)sc2n1	?	2.1µM*	16µM*	2.5µM*	1.1µM*	1µM*
O=C(NC(=S)N1CCCC1)c1ccc(Cl)cc1	-3%	2%	6%	34%	31%	-13%
Cc1ccc(Sc2cnc(N)nc2C)cc1	-10%	27µM*	-15%	-21%	6%	?
Cc1cc(C)c(O)c(N)c1	?	.	.	.	2.2µM*	.
COC(=O)c1c(NC(=O)c2ccccc2)sc(Cc2ccccc2)c1C	51%	-2%	-3%	108%	29%[59 µM]	48%
CCCCNCCOCCOc1ccccc1-c1ccccc1	?	-9%	-9%	?	?	1.4µM*
CC1CCCCN1S(=O)(=O)c1ccc(C(=O)Nc2nnc(-c3ccncc3)o2)cc1 (stereo unspecified)	.	-2%	-1%	30%	-7%	?
COc1ccc(C(=O)COC(=O)/C=C/c2ccccc2)c(OC)c1	50µM*	-10%	-1%	17%	15%[12.7 µM]	-6%
Cc1ccc(NC(=O)CSc2nnc(NC(=O)CN3CCOCC3)s2)cc1	-37%	-7%	27%	19%	-16%[12.7 µM]	?
CC(C)(C)OC(=O)N1CCC(c2c(C(=O)N3CCC(c4ccccc4)C3)cnn2-c2ccc(Cl)cc2)CC1 (stereo unspecified)	-5%[57.1 µM]	.	19%	21%	-33%[59 µM]	-22%
C=CCSC1=C(C#N)C(c2ccc(C(C)C)cc2)CC(=O)N1 (stereo unspecified)	-4%	-19%	?	0%	45µM*	-29%
COC(=O)C1=C(C)NC(=O)/C1=C\c1cc(C)n(-c2cc(C)cc(C)c2)c1C	45µM*	-8%	7%	-60%	-15%[12.7 µM]	56µM*
Cc1oc(-c2ccccc2F)nc1CS(=O)(=O)CC(=O)N1CCN(c2ccc(Cl)cc2)CC1	?	.	18%	2%	?	?
CCCSC1=NC2(CCN(C(=O)NC3CCCCC3)CC2)N=C1c1ccc(C)cc1	9%[57.1 µM]	.	-1%	0%	-12%[59 µM]	-17%
N#C/C(=C/c1ccc(-c2cc(C(=O)O)cc(C(=O)O)c2)o1)c1nc2ccccc2s1	56µM*	.	.	.	11µM*	.
CN1CCN(C(=O)c2cc(Cl)cc(Cl)c2NC(=O)c2ccco2)CC1	-2%	27µM*	-28%	-8%	17%	-12%
COc1ccc(OC)c(C(=O)COC(=O)COc2ccccc2F)c1	23%	2%	-12%	50%	14%	25%
N=C(N)SCc1ccc(O)c([N+](=O)[O-])c1	-22%	-28%	4%	11%	32µM*	-8%[11.4 µM]
O=C(Nc1cccc(C(=O)O)c1)/C(=C\c1ccccc1)NC(=O)c1ccco1	.	5%	.	.	.	.
CN(C)C(=O)c1ccc(NC(=O)COc2cccc3c2OC(C)(C)C3)cc1	-2%	6%	-3%	14%	-15%	-18%
O=C(NCCc1ccccc1)C1Cc2c(-c3ccccc3Oc3ccccc3)ccnc2O1 (stereo unspecified)	.	-3%	.	.	.	.
O=C(COC(=O)c1cc(Cl)ccc1O)NCCNC(=O)COC(=O)c1cc(Cl)ccc1O	10%	-4%	-7%	9%	40µM*	-12%
CCOc1ccc(CNC(=O)c2cc3c(=O)oc4ccc(C)cc4c3s2)cc1	-3%	.	-5%	37%	-1%[59 µM]	-4%
O=c1ccc(N=Nc2ccccc2)ccc1O	11µM*	-20%	-4%	?	45µM*	50µM*
SMILES	BAZ2B block	PLK1 PBD block	VDR inh	HP1b chromo inh	G9a inh	JMJD2A Tudor
CC1CCCCN1Cc1ccc(N(C)C)cc1 (stereo unspecified)	10%	-7%	-9%	4%	-36%	-17%
O=C(Nc1nc(-c2cc3ccccc3oc2=O)cs1)c1ccco1	?	-18%	5%	27%	35µM*	-30%
CCCC(=O)Nc1c2c(nn1-c1ccccc1)CSC2	-1%	-2%	13%	13%[57 µM]	18%[59 µM]	-24%
Cc1ccc(Cn2c(CN3CCC(C(=O)NCCc4ccccc4)CC3)cc3ccccc32)cc1	18µM*	.	6%	?	8.9µM*	40µM*
CC(c1ccccc1)N1C(=O)c2ccc(C(=O)Nc3ccccc3C(=O)O)cc2C1=O (stereo unspecified)	?	24µM*	-20%	24%	.	?
C=CCc1cccc2cc(C(=O)Nc3cccc(Cl)c3)c(=O)oc12	-1%	.	-5%	25%	-1%[59 µM]	-6%
CCN(C(=O)c1nn(-c2ccc(C)cc2)c(=O)c2c1c1ccccc1n2C)c1ccc(F)cc1	.	.	-8%	9%	1.3µM*	-18%
Cc1ccc(-c2cc(C(F)(F)F)n3ncc(C(=O)O)c3n2)cc1	-3%	30µM*	-22%	14%	?	-11%[11.4 µM]
COc1ccc(-c2n[nH]c(=S)n2-c2ccc(Br)cc2)cc1OC	-32%	-6%	1%	6%	1.6µM*	50µM*
O=S(=O)(Nc1ccc(N2CCOCC2)cc1)c1c(F)cc(F)cc1Br	-30%	?	-14%	?	40µM*	-25%[57.1 µM]
O=C(Cc1ccc(F)cc1)Oc1ccc(C(=S)N2CCCC2)cc1	0%	-27%	-5%	-3%	-19%[59 µM]	-21%
Cn1c(-c2nc(-c3ccccc3)cs2)nc2ccccc21	.	.	5%	.	.	.
COc1cccc(CNS(=O)(=O)c2c(C(=O)N3CCCCCC3)c(C)n(C)c2C)c1	-19%[57.1 µM]	27µM*	-16%	-6%	12%	22µM*
Cc1[nH]n(-c2ccccc2)c(=O)c1/C=N\NC(=O)C1COc2ccccc2O1 (stereo unspecified)	71µM*	-1%	1%	19%	8%[59 µM]	?
COc1ccc(/C=C/c2nc(C#N)c(NCCc3ccccc3)o2)cc1OC	-30%	.	0%	19%	-28%[59 µM]	7%
O=c1c2cc(F)ccc2sn1-c1ccccc1	10µM*	1.1µM*	20µM*	1%	0%[0.501 µM]	8.9µM*
Cc1ccc(/C=C/S(=O)(=O)NCC(=O)OCC(=O)Nc2c(F)cccc2F)cc1	3%	-13%	-7%	13%	20µM*	-13%
O=c1cc(O)c2ccc(O)cc2o1	-6%	-8%	-6%	21%	18%[59 µM]	-7%
CCOc1c(Cl)cc(Cl)cc1CNCCNCCO	-33%	-8%	8%	21%	50µM*	?
O=C(O)c1cnn(-c2nc(-c3cccc(F)c3)cs2)c1C(F)(F)F	-38%	-23%	-1%	25%	50µM*	-17%[11.4 µM]
CC1(C)C/C(=N\NC(=S)Nc2ccccc2F)c2cc(O)ccc2O1	?	?	-14%	7.9µM*	?	18µM*
CN1CCN(c2ncc3nc(CCc4ccccc4)c(=O)n(Cc4ccc(F)cc4)c3n2)CC1	.	.	5%	.	-9%[12.7 µM]	.
CC(C)N1CC=C2C(C#N)=C(N)C(C#N)(C#N)C(c3ccccc3)C2C1 (stereo unspecified)	-1%	?	-21%	29%	?	-21%

Screening data as filed in PubChem.
